Bioassay records: PubChem BioAssay, Sanford-Burnham Center for Chemical Genomics
PABP FP inh – PABP-poly(A) binding inhibition; inhibition, % at 35 µM; actives 1% (n = 290,000); PABP-poly(A) RNA binding, fluorescence polarization; P11940;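 further: calls also rest on retests at 20 µM and on dose response follow-up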
eIF4H inh – inhibitors of RNA binding by human eIF4H | Q15056 | eIF4H fluorescence polarization binding assay | inhibition, % at 35 µM | actives 0.94% (n = 290,000);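 further: calls also rest on retests at 20 µM and on dose response follow-up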
PHOSPHO1 inh – inhibitors of human PHOSPHO1 phosphatase; Q8TCT1; recombinant PHOSPHO1, absorbance phosphatase assay; inhibition, % at 13.3 µM; actives 1.1% (n = 290,000); in the data active means inhibition above about 60%
Target sequence (Q8TCT1 whole entry, looked up): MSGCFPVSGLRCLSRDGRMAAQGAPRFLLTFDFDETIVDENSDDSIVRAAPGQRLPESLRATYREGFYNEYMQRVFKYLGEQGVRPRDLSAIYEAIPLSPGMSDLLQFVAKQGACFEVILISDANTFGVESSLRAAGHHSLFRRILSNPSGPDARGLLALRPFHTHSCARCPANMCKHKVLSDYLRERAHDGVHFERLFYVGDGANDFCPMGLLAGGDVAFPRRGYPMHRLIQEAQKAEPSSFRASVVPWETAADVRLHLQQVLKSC
PABP1 MLLE inh – blocks PAM2 peptide binding to the PABP1 MLLE domain | actives 0.36% (n = 360,000) | inhibition, % at 20 µM | GST-MLLE / FITC-PAM2 fluorescence polarization | AID 588489; in the data active means inhibition above about 35%, passing the limit was not always enough;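 further: plate controls were DMSO wells with GST-MLLE for no effect and wells lacking GST-MLLE protein for full effect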
CRFR2-BP antag – CRF-BP/CRF-R2 complex antagonism | AID 588475 | actives 0.59% (n = 350,000) | inhibition, % at 11.8 µM | HEK293 CRF-R2/CRF-BP, CRF-induced calcium fluorescence;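 active means inhibition of the ligand-induced calcium signal above about 50% at the single tested concentration, limit read from the data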
Active calls of the source: *; i = inactive; ? = inconclusive; . = no result shown. Shown are actives, neighbours in structure and some others; about 2.6% of the full set was active somewhere. Unless noted, how the calls were made is not given here.

SMILES	PABP FP inh	eIF4H inh	PHOSPHO1 inh	PABP1 MLLE inh	CRFR2-BP antag
CC1(C)CC(=O)C(C2C3=C(CC(C)(C)CC3=O)Oc3ccc4ccccc4c32)C(=O)C1 (stereo not drawn)	5	5	37	7	81*
CCC(=S)/C=C1\Sc2ccccc2N1CCCS(=O)(=O)O	21	25	64*	21	4
Cc1ccc2c(c1)c(=O)c1c3n2CCN(C(=O)CCl)C3CC1 (stereo not drawn)	35*	?	80*	8	5
CCNc1nc(NC(C)C)nc(-c2ccncc2)n1	.	.	.	6	.
O=C(NCc1ccccc1F)C(=O)NCC1OCCCN1S(=O)(=O)c1cccs1 (stereo not drawn)	3	-12	75*	1	-5
CC(C)[C@H](NC(=O)N1c2ccccc2NC(=O)[C@@H]1C(C)C)C(=O)N[C@H](Cc1ccccc1)C(=O)O	-5	21	65*	1	-3
O=C1OCC(Cn2c3ccccc3c3ccccc32)O1 (stereo not drawn)	12	-2	78*	-20	-17
CC(O)(c1cccc(F)c1)c1nc(-c2cc(F)cc(F)c2)cs1 (stereo not drawn)	.	.	.	10	.
CCn1c(-c2ccc(-c3ccccc3)cc2)c[nH]c1=S	-1	2	97*	-115	-17
CCC1=NN(C(=O)C(=O)Nc2ccccc2OC)C(O)(C(F)(F)F)C1 (stereo not drawn)	9	3	-90	-108	18
O=C(COC(=O)c1cc(S(=O)(=O)N2CCOCC2)ccc1Cl)c1ccc[nH]1	.	.	.	-15	-18
C=CCn1cnc2c(c1=O)c1nc3ccccc3nc1n2/N=C/c1ccccn1	10	0	11	-2	43
COc1ccc(NC(=O)Nc2sc(NS(=O)(=O)c3ccccc3)nc2C)cc1	21	-4	-71	40*	7
CCOC(=O)C(C#N)(Cc1ccc2ccccc2n1)Cc1ccc2ccccc2n1	.	.	.	2	2
C=CCSc1nnc(-c2cc(Br)ccc2N)c(=O)[nH]1	35	-11	90*	-18	0
CCCC(=O)N1CCC1(C)C(=O)NS(=O)(=O)c1cc2c(cc1C)CCCS2(=O)=O (stereo not drawn)	.	.	.	7	.
Cc1cc(C)cc(NC2=CC(=O)CC(c3ccco3)C2)c1 (stereo not drawn)	16	16	-6	0	14
Cc1nc(NCc2ccccc2)sc1C(=O)Nc1ccccc1	5	-11	68*	7	-20
O=C1CN(c2nc3nonc3nc2N2CCCCC2)CCN1	2	-1	44	-1	-9
NS(=O)(=O)c1ccc(CCNC(=O)CCc2nc3sc4c(c3c(=O)[nH]2)CCCC4)cc1	.	.	.	-20	15
CC1(c2ccc([N+](=O)[O-])cc2)Nc2ccccc2S1 (stereo not drawn)	-3	1	15	42*	-25
N#C/C(N=Nc1ccccc1O)=N\Nc1ccccc1O	.	.	.	-11	97*
C=CCNC(=S)NS(=O)(=O)c1cccs1	-15	-4	28	44*	1
O=C(CSc1nnc2scc(-c3ccccc3)n12)Nc1nsc(-c2ccccc2)n1	-13	-4	67*	1	31
CC(=O)c1c(Cl)nc2cccc3c2c1-c1ccccc1C3=O	6	-2	19	50*	-17
SMILES	PABP FP inh	eIF4H inh	PHOSPHO1 inh	PABP1 MLLE inh	CRFR2-BP antag
Cn1nnnc1SCc1nc2scc(-c3ccccc3)c2c(=O)[nH]1	-1	4	33	-29	1
C=C(C)CN1C(=O)c2ccccc2C1=O	2.9*	57	2	-3	4
Cc1n[nH]c(=S)c2nn(-c3cccc(Cl)c3)c(C)c12	-4	-3	-37	.	.
O=C1/C(=C\c2ccc(O)cc2)SC(=S)N1Cc1ccccc1	34	15	40	-133	-22
COc1cc(Br)cc(Br)c1OCC(=O)N/N=C/c1c(C)n(C)n(-c2ccccc2)c1=O	1	-3	26	0	-1
COc1ccc(NC(=S)NCc2cccnc2)cc1OC	8	2	-10	-8	4
N=c1n(CCN2CCCC2)c2ccccc2n1CC(O)c1ccco1 (stereo not drawn)	28	17	25	44*	17
Cn1c(=O)n(C)c2cc(S(=O)(=O)Nc3cc(Cl)ccc3O)ccc21	1	1	39	-27	103*
Cc1cc2nc(C(C)(C)C)c(Cc3cccc(F)c3)n2c(C)c1Br	.	.	.	-5	.
c1ccc2c(c1)C1=NCCN1c1ccccc1-2	.	.	.	-8	-8
O=C(NC1=NCCS1)c1cccs1	28	2	2	44*	-6
CCOC(=O)N1CCN(C(=O)CNC2CCCCCCC2)CC1	6	3	37	4	4
COc1cc(NC(=O)CSc2nc3ccccc3n2-c2ccccc2)c(C)cc1[N+](=O)[O-]	-5	2	-10	-54	55*
COc1ccc(NC(=O)c2cccc(S(=O)(=O)N3CCOCC3)c2)cc1	8	-15	19	-11	-1
CCOc1ccc2noc3c2c1C(=O)c1ccccc1-3	16	45	62*	i	5
Cn1c(OCc2ccc3c(c2)OCO3)nc2c1c(=O)n(Cc1ccc(Cl)c(Cl)c1)c(=O)n2C	10	-11	58	-2	6
CCOc1ccc(C(=O)Nc2ccc(Cl)cn2)cc1Cl	-4	-3	-22	-8	56*
COC(=O)CNC(c1ccccc1)c1cc(Br)ccc1NC(C)=O (stereo not drawn)	-15	-3	45	12	16
Brc1ccccc1-c1nnc(CSc2nncn2-c2ccccc2)o1	-2	1	4	-17	40
Cc1ccc(-n2nnnc2SCn2nnc3ccccc3c2=O)cc1	0	1	21	-20	3
Cc1noc(NS(=O)(=O)c2ccc(NC(=O)CS(=O)(=O)c3ccccc3)cc2)c1C	4	-6	-28	2	60*
O=c1[nH]ncc(NCc2ccc(Cl)cc2)c1Cl	53*	0	6	-10	-2
CS(=O)(=O)N1CCN(C(=O)COc2ccc3ccccc3c2)CC1	-8	8	48	8	64*
Cc1sc2ncnc(SCc3ccc(C(=O)O)cc3)c2c1C	4	-5	-8	16	11
Cc1ccc(-n2nnnc2SCC(=O)c2cc(C)n(CC3CCCO3)c2C)cc1 (stereo not drawn)	1	12	74*	-84	-62
COC(=O)Cn1c(=O)c2c(nc3n2CC(C)CN3Cc2ccccc2)n(C)c1=O (stereo not drawn)	11	-4	14	-14	-8
CS(=O)(=O)Oc1ccc(Br)c2cccnc12	-2	8	13	13	62*
C=CCn1c(NCc2ccc3c(c2)OCO3)nc2ccccc21	-5	-13	4	15	13
O=S(=O)(c1cccs1)N1CCN(c2ccccc2)CC1	1	-5	18	8	2
N=C1/C(=C/c2cccs2)C(=O)N=C2SN=C(SCc3ccccc3)N12	3	15	6	-10	102*
